Source: PubChem BioAssay (National Center for Advancing Translational Sciences (NCATS))
Compounds with a hit are over-represented: about 7.8% of the library has one in this group of screens.
Vaccinia mCherry – vaccinia inhibition (mCherry reporter); 310,000 tested, 0.63% active; Potency, µM (doses to about 36.5 µM), without a hit: top-dose activity change, negative = inhibition, hits mostly inhibitors; AID 720579; Vaccinia virus mCherry reporter infection, fluorescence; calls by dose curve; tested in A549 cells; note: potency is the fitted concentration of half-maximal effect; % is set by controls: 0 for no effect and ±100 for the full control effect; nearly all actives have a fitted effect of over 35% in size
Lassa entry inh – Lassa virus entry inhibition; Lassa virus pseudotype entry inhibition, cell reporter; Potency, µM (doses to about 37.9 µM), for the others: at the top dose activity change, negative = inhibition, most hits filed as inhibitors; 300,000 tested, 1.2% active; AID 540256; calls by dose curve; tested in HEK293 cells; note: potency is the fitted concentration of half-maximal effect; % is set by controls: 0 for no effect and ±100 for the full control effect; nearly all actives have a fitted effect of over 50% in size
HCMV inh – blocks human cytomegalovirus replication; HFF cells, HCMV-luciferase reporter, 72 h; active compounds read low; activity change, negative = inhibition, % at 57.5 µM; 410,000 tested, 4.5% active; in the data active = activity change below about -60%; inconclusive = no clear call, values can overlap the other calls; inactive = above about -39%; note: % is set by controls: 0 for no effect and ±100 for the full control effect
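Compounds were evaluated in HFFs infected with an HCMV luciferase reporter virus (MOI 1 PFU/cell). Luciferase in lysates collected 72 h post infection served as the replication measure.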
MARV entry inh – Marburg virus entry inhibition. Marburg virus pseudotyped entry inhibition, cell reporter. Potency, µM (top dose mostly 37.8 µM), without a hit: at the highest dose activity change, negative = inhibition, actives largely listed as inhibitors. 300,000 tested, 1.8% active; calls by dose curve; tested in HEK293 cells; note: potency is the fitted concentration of half-maximal effect; % is set by controls: 0 for no effect and ±100 for the full control effect
Vaccinia Venus – inhibitors of vaccinia virus (Venus reporter); Vaccinia virus Venus reporter expression, fluorescence; Potency, µM (titrated, usually from 36.5 µM), for the others: top-dose activity change, negative = inhibition, most hits filed as inhibitors; 330,000 tested, 0.46% active; AID 720580; calls by dose curve; tested in A549 cells; note: potency is the fitted concentration of half-maximal effect; % is set by controls: 0 for no effect and ±100 for the full control effect; nearly all actives have a fitted effect of over 30% in size
HCV inh – HCV inhibition. AID 651820. Huh7.5.1 HCVcc-Cre infection, luciferase reporter, 44 h. Potency, µM (highest dose often 41.8 µM), for the others: top-dose activity change, negative = inhibition, hits mostly inhibitors. 340,000 tested, 3.4% active; note: potency is the fitted concentration of half-maximal effect; % is set by controls: 0 for no effect and ±100 for the full control effect
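1,000 cells/well; 4 h culture; + compound; + HCVcc-Cre (~0.5 moi); 44 h; luciferase substrate, RT 15 min; read 15 sec.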
HCV confirm – HCV inhibition, cherry-pick confirmation. shares compounds with HCV inh. HCVcc-Cre infectious virus cell assay, luciferase, inhibition. Potency, µM (doses to about 41.8 µM), for the others: top-dose activity, negative = inhibition, actives largely listed as inhibitors. 640 tested, 78% active. AID 720575; note: potency is the fitted concentration of half-maximal effect; nearly all actives have a fitted effect of over 80% in size
HCV host tox – toxic to HCV host cells, flagging false HCV inhibitors | shares compounds with HCV inh | HCV host cell line cytotoxicity counterscreen | Potency, µM (top dose mostly 41.8 µM), inactives show top-dose activity change, negative = cytotoxicity, most hits filed as inhibitors | 640 tested, 22% active | AID 720576;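 note: potency is the fitted concentration of half-maximal effect; 44 h compound exposure; % is set by controls: 0 for no effect and ±100 for the full control effect; nearly all actives have a fitted effect of over 55% in size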
* hit, by the source's call; i = inactive; ? = inconclusive; . = not tested or not shown; + = active, no number; ! = not active in a repeat; [ ] = another dose, or the depositor's remark. Unless noted, calls come from the whole dose curve; as a rule, active = well fitted curve in the direction sought with a large enough effect; inconclusive = small, poorly fitted or top-dose-only effect, or another doubt; inactive = no such curve, though single readings can be large; an effect the other way counts as inactive or inconclusive.

SMILES	Vaccinia mCherry	Lassa entry inh	HCMV inh	MARV entry inh	Vaccinia Venus	HCV inh	HCV confirm	HCV host tox
CC1=CC[C@@H](COc2ccccc2)O[C@@]2(C1)C(=O)N(Cc1ccc(F)cc1)c1cccc(Br)c12	.	.	.	-10%[14.2 µM]	.	.	.	.
Cc1ccc(C(=O)CSc2nnc(COc3ccc(C#N)cc3)n2-c2ccccc2)cc1	-19%	-8%	-1	16%	-6%	11%	.	.
Cn1c(=O)c2c(nc(SCC(=O)NCc3ccc4c(c3)OCO4)n2Cc2ccc(Cl)cc2)n(C)c1=O	.	1%	-22	11%	.	2.5µM*	3.5µM*	20%
CCN(CC)c1ccc2cc(-c3nc4sc5c(c4c(=O)[nH]3)CCC(C(C)(C)C)C5)c(=O)oc2c1 (stereo not drawn)	-9%	3%[46.1 µM]	-4	.	132%	.	.	.
CCCCC1CCC(C(=O)N2CC(=O)Nc3ccc(F)cc3C2c2ccc(F)cc2)CC1 (stereo not drawn)	-26%	?	-15	-22%[46.1 µM]	-20%	.	.	.
Cc1cc(C)n(-c2ccc(C(=O)Nc3ccc4c(c3)OCCO4)cc2)n1	.	4%	5	-26%	-27%	?	?	-29%
Cc1nnc(SCC(=O)NCc2ccc(N(C)C)cc2)c2nn(-c3ccccc3)c(C)c12	0%	-7%[46.1 µM]	-27	.	-4%	.	.	.
Cc1cccc(NC(=O)c2cc([N+](=O)[O-])ccc2Cl)c1O	-6%	1%	52	-28%[46.1 µM]	-8%	-23%	.	.
Cc1cc(C)c2cc(C(=O)N3CCc4ccccc4C3)[nH]c2c1	?	-21%	-24	-21%	-28%	?	?	-33%
CCOC(=O)c1cccn1C1C(=O)N(Cc2ccc(Cl)nc2)c2ccccc21 (stereo not drawn)	.	.	-10	.	.	.	.	.
C=C(CCN1C=C(C(=O)OCC)C(c2ccccc2)NC1=O)c1ccc(Cl)cc1 (stereo not drawn)	.	.	.	14%[14.2 µM]	.	.	.	.
Cc1ccc(OCc2ccc(-c3nc(C#N)c(NCc4ccccc4Cl)o3)o2)cc1	-22%	-29%[46.1 µM]	-1	-25%[46.1 µM]	-22%	.	.	.
COc1ccc(/C=N/Nc2nc(-c3cccc(S(=O)(=O)N4CCCC4)c3)cs2)c(OC)c1	?	?	-65*	?	?	4µM*	10µM*	-41%
COc1cccc(NC(=O)/C(C#N)=C/c2c(C)n(Cc3ccccc3)c3ccccc23)c1	-20%	?	-27	.	7%	.	.	.
O=c1oc2ccccc2c(N2CCCCC2)c1[N+](=O)[O-]	i	3%	28	5%	-5%	11%	.	.
CC(C)c1ccccc1NC(=O)Cn1c(-c2ccccc2Cl)nc2ccccc21	i	-1%	-8	4%	-14%	2.5µM*	?	10%
COc1cccc(C2(CC(=O)N3CCC(c4nc5ccc(F)cc5[nH]4)CC3)CC(=O)N(C)C2=O)c1 (stereo not drawn)	-3%	.	.	.	-2%	.	.	.
Cc1ccc(-n2c(-c3ccc(Br)cc3)c[n+]3c2CCc2ccc4cccnc4c2-3)cc1	.	6.5µM*	-104*	2.3µM*!	.	2.5µM*	6.3µM*	14µM*
COc1ccc(-c2cc(C)no2)cc1S(=O)(=O)N1CCN(c2ccc([N+](=O)[O-])cc2)CC1	.	.	+	.	.	4µM*	8.9µM*	25µM*
CCN(CC)c1ccc(NC(=O)c2cccc(OC)c2)c(C)c1	-9%	?	0	?	?	?	.	.
CCOC(=O)c1cc(-c2ccco2)nc2c1c(C)nn2CCC#N	.	-3%	-10	-25%	?	?	?	10%
Cc1ccc(S(=O)(=O)Nc2ccc3ccccc3c2)cc1	?	-30%[46.1 µM]	-19	-27%	?	-5%	.	.
Cc1c(Cl)cccc1Nc1nc(N)nc(CN2CCc3ccccc3C2)n1	?	-4%	-22	-7%	-27%	?	.	.
COc1ccccc1NS(=O)(=O)c1cc(C(=O)NC2CCN(Cc3ccccc3)CC2)ccc1C	.	.	-62*	.	.	5.6µM*	2.8µM*	2.2µM*
COc1cc(-c2nc(-c3ccc4c(c3)-c3ccccc3S4(=O)=O)c(-c3ccccc3)[nH]2)cc(OC)c1OC	-8%[1.46 µM]	?	-20	-29%	-28%	2µM*	2µM*	?
SMILES	Vaccinia mCherry	Lassa entry inh	HCMV inh	MARV entry inh	Vaccinia Venus	HCV inh	HCV confirm	HCV host tox
Cc1cc(C)c(C#N)c(SCCS(=O)(=O)Cc2ccc(Cl)cc2)n1	-18%[1.46 µM]	-3%	-28	-15%	-17%	-19%	.	.
COc1ccccc1NS(=O)(=O)c1cc(NC(=O)/C=C/c2cccs2)ccc1N1CCOCC1	-5%	-4%	-13	?	-25%	?	20µM*	10%
CCOc1ccc(C(C)=O)cc1COc1ccc(-n2cnnn2)cc1	.	-9%	-11	2%	2%	2.8µM*	0.31µM*	-22%
c1ccc(-c2nn(-c3ccccc3)[n+](-c3ccccc3)n2)cc1	-6%	-26%	-95*	?	-11%	3.2µM*	25µM*	?
CC(Nc1cccc2ccccc12)C(=O)N/N=C/c1ccc([N+](=O)[O-])cc1 (stereo not drawn)	-30%	-23%	-6	?	-19%	0%	.	.
COc1ccccc1-c1c(C)[nH]n2c(=O)c(Cc3ccccc3)c(C)nc12	.	.	-6	.	.	-23%	.	.
CCCOc1cccc(C(=O)N(Cc2cc(OC)c(OC)c(OC)c2)C2CCS(=O)(=O)C2)c1 (stereo not drawn)	-8%	-1%[46.1 µM]	-3	1%[46.1 µM]	-6%	.	.	.
COc1ccc(NC(=O)c2ccc3oc(=O)c(S(=O)(=O)c4ccc(C)cc4)cc3c2)cc1OC	-11%	-3%[46.1 µM]	17	-20%[46.1 µM]	-6%	.	.	.
C=CCNC(=O)c1ccc(Cn2c(=S)[nH]c3cc4c(cc3c2=O)OCO4)cc1	.	-13%	-26	-14%	.	?	2.5µM*	21%
COC(=O)[C@@H]1CCCN1C(=O)c1c(OC)cc(=O)n2c1CCN(Cc1c(C)[nH]c3ccccc13)CC2	-13%	.	.	.	-17%	.	.	.
[O-][n+]1onc2c3cc(-c4ccccc4)nnc3ccc21	?	-6%	-99*	-14%	0%	?	?	-21%
COc1cc(/C=C/C(=O)NC2CCCCC2)cc(OC)c1OC	-9%	-18%	10	1%	-3%	?	?	25%
Cc1ccc(CNC(=O)c2cc3c(=O)n4cccc(C)c4nc3s2)cc1	-6%	-27%[46.1 µM]	9	8%[46.1 µM]	5%	.	.	.
Cc1ccc(-c2onc(C)c2C)cc1S(=O)(=O)N1CCN(c2ccccc2F)CC1	i	19%[46.1 µM]	?	.	-21%	.	.	.
CNc1nc2cc([N+](=O)[O-])c([N+](=O)[O-])cc2nc1NC	-3%	-28%	-86*	7.9µM*	-19%	?	20µM*	?
CCN1CCN(CCCOc2ccc(-c3ccccc3)cc2)CC1	0%	-27%	5	?	-26%	2.8µM*	14µM*	-19%
